Screen size: about 5,500 compounds; about 2,000 (36%) were called active. About 18% were inconclusive and are not listed. This is one part of the list. A number with no mark means an inactive call. No stated cut-off is given here; in the data, active means normalized growth mostly below about 0.91 (no sharp cut-off); inconclusive means no clear call, values can overlap the other calls; inactive means mostly above about 0.92.
Experiment: chemical genetic growth profiling, strain panel (AID 1159580);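 further: tested at 20 µM; growth read once vehicle control cultures reached saturation at 30 °C; 1 = growth at the plate median or of vehicle wells; lower values mean less growth of the strain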
Details: growth OD

## C[C@@H]1CC[C@@]23CCC4(C)[C@@](C=CC5[C@@]6(C)CC[C@H](O)C(C)(C)C6CC[C@]54C)(OC2=O)C3[C@H]1C (stereo partly drawn)
S. cerevisiae deletion strains, locus YJR043C, strain POL32, hits give low values
  normalized growth: 1
S. cerevisiae deletion strains, locus YJR066W, strain TOR1, hits give low values
  normalized growth: 0.991
S. cerevisiae deletion strains, locus YJR075W, strain HOC1, hits give low values
  normalized growth: 1.02
S. cerevisiae deletion strains, locus YKL009W, strain mrt4, hits give low values
  normalized growth: 1.26 [resistant] (active)
S. cerevisiae deletion strains, locus YKL085W, strain MDH1 (second series), hits give low values
  normalized growth: 1
S. cerevisiae deletion strains, locus YKL085W, strain MDH1, hits give low values
  normalized growth: 1
S. cerevisiae deletion strains, locus YKL160W, strain elf1, hits give low values
  normalized growth: 1.01
S. cerevisiae deletion strains, locus YKL190W, strain CNB1, hits give low values
  normalized growth: 1.01
S. cerevisiae deletion strains, locus YKR001C, strain vps1, hits give low values
  normalized growth: 1.06
S. cerevisiae deletion strains, locus YKR026C, strain gcn3, hits give low values
  normalized growth: 1.01
S. cerevisiae deletion strains, locus YKR091W, strain srl3, hits give low values
  normalized growth: 1
S. cerevisiae deletion strains, locus YLL001W, strain dnm1, hits give low values
  normalized growth: 1.02
S. cerevisiae deletion strains, locus YLL026W, hits give low values
  normalized growth: 1
S. cerevisiae deletion strains, locus YLL041C, strain sdh2, hits give low values
  normalized growth: 1
S. cerevisiae deletion strains, locus YLR027C, strain aat2, hits give low values
  normalized growth: 1
S. cerevisiae deletion strains, locus YLR039C, strain RIC1, hits give low values
  normalized growth: 1.09
S. cerevisiae deletion strains, locus YLR058C, strain SHM2, hits give low values
  normalized growth: 1.02
S. cerevisiae deletion strains, locus YLR102C, strain apc9, hits give low values
  normalized growth: 1.03
S. cerevisiae deletion strains, locus YLR113W, strain HOG1, hits give low values
  normalized growth: 1.02
S. cerevisiae deletion strains, locus YLR221C, strain rsa3, hits give low values
  normalized growth: 0.998
S. cerevisiae deletion strains, locus YLR258W, strain gsy2, hits give low values
  normalized growth: 0.996
S. cerevisiae deletion strains, locus YLR262C, strain YPT6 (second series), hits give low values
  normalized growth: 1.02
S. cerevisiae deletion strains, locus YLR262C, strain YPT6, hits give low values
  normalized growth: 1.09
S. cerevisiae deletion strains, locus YLR268W, strain sec22, hits give low values
  normalized growth: 1.03
S. cerevisiae deletion strains, locus YLR320W, strain mms22, hits give low values
  normalized growth: 1.01
S. cerevisiae deletion strains, locus YLR330W, strain CHS5, hits give low values
  normalized growth: 1.03
S. cerevisiae deletion strains, locus YLR342W, strain FKS1 (second series), hits give low values
  normalized growth: 1.02
S. cerevisiae deletion strains, locus YLR342W, strain FKS1, hits give low values
  normalized growth: 1.01
S. cerevisiae deletion strains, locus YLR357W, strain rsc2, hits give low values
  normalized growth: 1.07
S. cerevisiae deletion strains, locus YLR370C, strain arc18, hits give low values
  normalized growth: 1.01
S. cerevisiae deletion strains, locus YLR371W, strain rom2, hits give low values
  normalized growth: 1.29 [resistant] (active)
S. cerevisiae deletion strains, locus YLR384C, strain iki3, hits give low values
  normalized growth: 0.981
S. cerevisiae deletion strains, locus YLR418C, strain cdc73, hits give low values
  normalized growth: 1.07
S. cerevisiae deletion strains, locus YML016C, strain PPZ1, hits give low values
  normalized growth: 1.01
S. cerevisiae deletion strains, locus YML032C, strain rad52, hits give low values
  normalized growth: 1.02
S. cerevisiae deletion strains, locus YML120C, strain ndi1, hits give low values
  normalized growth: 1
S. cerevisiae deletion strains, locus YML124C, strain tub3, hits give low values
  normalized growth: 1
S. cerevisiae deletion strains, locus YMR058W, strain fet3, hits give low values
  normalized growth: 1
S. cerevisiae deletion strains, locus YMR078C, strain ctf18, hits give low values
  normalized growth: 0.991
S. cerevisiae deletion strains, locus YMR125W, strain sto1, hits give low values
  normalized growth: 1.01
S. cerevisiae deletion strains, locus YMR129W, hits give low values
  normalized growth: 0.997
S. cerevisiae deletion strains, locus YMR205C, strain PFK2, hits give low values
  normalized growth: 1.02
S. cerevisiae deletion strains, locus YMR223W, strain ubp8, hits give low values
  normalized growth: 1.08
S. cerevisiae deletion strains, locus YMR231W, strain pep5, hits give low values
  normalized growth: 0.98
S. cerevisiae deletion strains, locus YMR307W, strain GAS1, hits give low values
  normalized growth: 1.13
S. cerevisiae deletion strains, locus YNL067W, strain RPL9B, hits give low values
  normalized growth: 1.01
S. cerevisiae deletion strains, locus YNL071W, strain lat1, hits give low values
  normalized growth: 1.01
S. cerevisiae deletion strains, locus YNL183C, strain NPR1, hits give low values
  normalized growth: 0.998
S. cerevisiae deletion strains, locus YNL209W, strain ssb2, hits give low values
  normalized growth: 1.01
S. cerevisiae deletion strains, locus YNL233W, strain BNI4, hits give low values
  normalized growth: 1.05
S. cerevisiae deletion strains, locus YNL248C, strain rpa49, hits give low values
  normalized growth: 1.01
S. cerevisiae deletion strains, locus YNL250W, strain rad50, hits give low values
  normalized growth: 1
S. cerevisiae deletion strains, locus YNL271C, strain bni1, hits give low values
  normalized growth: 0.994
S. cerevisiae deletion strains, locus YNL298W, strain CLA4, hits give low values
  normalized growth: 1
S. cerevisiae deletion strains, locus YNL307C, strain MCK1, hits give low values
  normalized growth: 1
S. cerevisiae deletion strains, locus YNL322C, strain KRE1 (second series), hits give low values
  normalized growth: 0.998
S. cerevisiae deletion strains, locus YNR049C, strain mso1, hits give low values
  normalized growth: 1.01
S. cerevisiae deletion strains, locus YNR052C, strain pop2, hits give low values
  normalized growth: 1.02
S. cerevisiae deletion strains, locus YOL006C, strain TOP1, hits give low values
  normalized growth: 1.08
S. cerevisiae deletion strains, locus YOL012C, strain htz1
  normalized growth: 2.58 [resistant] (active)
S. cerevisiae deletion strains, locus YOL147C, strain pex11, hits give low values
  normalized growth: 1.01
S. cerevisiae deletion strains, locus YOR001W, strain rrp6, hits give low values
  normalized growth: 1
S. cerevisiae deletion strains, locus YOR061W, strain CKA2, hits give low values
  normalized growth: 1.01
S. cerevisiae deletion strains, locus YOR069W, strain VPS5, hits give low values
  normalized growth: 1.01
S. cerevisiae deletion strains, locus YOR070C, strain gyp1, hits give low values
  normalized growth: 1.03
S. cerevisiae deletion strains, locus YOR080W, strain dia2, hits give low values
  normalized growth: 1.09
S. cerevisiae deletion strains, locus YOR083W, strain WHI5, hits give low values
  normalized growth: 1.01
S. cerevisiae deletion strains, locus YOR106W, strain vam3, hits give low values
  normalized growth: 1.02
S. cerevisiae deletion strains, locus YOR136W, strain idh2, hits give low values
  normalized growth: 1.06
S. cerevisiae deletion strains, locus YOR144C, strain elg1, hits give low values
  normalized growth: 0.997
S. cerevisiae deletion strains, locus YOR184W, strain ser1, hits give low values
  normalized growth: 1.05
S. cerevisiae deletion strains, locus YOR231W, strain MKK1, hits give low values
  normalized growth: 1.02
S. cerevisiae deletion strains, locus YOR265W, strain rbl2, hits give low values
  normalized growth: 1.01
S. cerevisiae deletion strains, locus YOR270C, strain vph1, hits give low values
  normalized growth: 1.05
S. cerevisiae deletion strains, locus YOR290C, strain snf2, hits give low values
  normalized growth: 1
S. cerevisiae deletion strains, locus YOR316C, strain cot1, hits give low values
  normalized growth: 1.03
S. cerevisiae deletion strains, locus YPL051W, strain arl3, hits give low values
  normalized growth: 1.02
S. cerevisiae deletion strains, locus YPL055C, strain LGE1, hits give low values
  normalized growth: 1.06
S. cerevisiae deletion strains, locus YPL078C, strain atp4, hits give low values
  normalized growth: 1.02
S. cerevisiae deletion strains, locus YPL106C, strain sse1, hits give low values
  normalized growth: 1.03
S. cerevisiae deletion strains, locus YPL240C, strain hsp82, hits give low values
  normalized growth: 1
S. cerevisiae deletion strains, locus YPL256C, strain CLN2, hits give low values
  normalized growth: 1.06
S. cerevisiae deletion strains, locus YPR119W, strain clb2, hits give low values
  normalized growth: 0.986
S. cerevisiae deletion strains, locus YPR141C, strain kar3, hits give low values
  normalized growth: 1
S. cerevisiae deletion strains, locus YPR163C, strain tif3, hits give low values
  normalized growth: 1
S. cerevisiae deletion strains, locus YPR167C, strain met16, hits give low values
  normalized growth: 1.05
S. cerevisiae deletion strains, strain wtn01, hits give low values
  normalized growth: 1
S. cerevisiae strains, strain wild type, hits give low values
  normalized growth: 1.02
